Reference: the supplement of paper PMC11219838

system: Meloidogyne hapla J2; assay: proportion of mobile M. hapla J2 relative to DMSO control (fraction of DMSO control); higher = more viable, less nematicidal, active = 0.7 or less; settings: 60 µM; 5 days; temperature: 20 °C
Experimental: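 DODA library (846 commercial 1,3,4- and 1,2,4-oxadiazole compounds plus commercial nematicide controls) screened at a single dose of 60 µM (0.6% DMSO) in 96-well plates, two biological replicates. Read-outs: C. elegans N2 L1 survival/reproduction score at day 6, 20 °C (0: 0-10 worms, 1: 11-20, 2: 21-50, 3: >50, 4: overgrown/starved). C. elegans daf-2 dauer, D. dipsaci and M. hapla J2 mobility at day 5, 20 °C, and P. penetrans mobility at day 5, 20 °C, each relative to DMSO controls. M. hapla egg hatching at day 12, 25 °C, relative to the mean of 8 DMSO wells on the same plate.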

| SMILES | proportion of mobile M. hapla J2 |
| --- | --- |
| CC[C@H](C)[C@H]1O[C@]2(C=C[C@@H]1C)C[C@@H]1C[C@@H](C/C=C(\C)[C@@H](O[C@H]3C[C@H](OC)[C@@H](O[C@H]4C[C@H](OC)[C@@H](O)[C@H](C)O4)[C@H](C)O3)[C@@H](C)/C=C/C=C3\CO[C@@H]4[C@H](O)C(C)=C[C@@H](C(=O)O1)[C@]34O)O2.CO[C@H]1C[C@H](O[C@H]2[C@H](C)O[C@@H](O[C@@H]3/C(C)=C/C[C@@H]4C[C@@H](C[C@]5(C=C[C@H](C)[C@@H](C(C)C)O5)O4)OC(=O)[C@@H]4C=C(C)[C@@H](O)[C@H]5OC/C(=C\C=C\[C@@H]3C)[C@]54O)C[C@@H]2OC)O[C@@H](C)[C@@H]1O [abamectin] | 1.03 (inactive) |
| O=C(NCCc1ncc(C(F)(F)F)cc1Cl)c1ccccc1C(F)(F)F [fluopyram] | 0.653 (active) |
| CNC(=O)O/N=C(\SC)C(=O)N(C)C [oxamyl] | 0.936 (inactive) |
| CC(C)NC(=O)N1CC(=O)N(c2cc(Cl)cc(Cl)c2)C1=O [iprodione] | 1.03 (inactive) |
